Measurements from PubChem BioAssay (NCATS).
Inconclusive results are not listed. Active and inactive are the calls of the source. Unless noted, calls come from the whole dose curve; as a rule, active = well fitted curve in the direction sought with a large enough effect; inconclusive = small, poorly fitted or top-dose-only effect, or another doubt; inactive = no such curve, though single readings can be large; an effect the other way counts as inactive or inconclusive.

Experiments:
[1] = molecular target: Alpha-galactosidase (Coffea arabica) (UniProt Q42656); experiment: Counterscreen for Glucocerebrosidase Inhibitors: qHTS Assay for Coffee Bean alpha-Galactosidase at pH 4.5 (AID 957); note: series mostly up to about 77 µM
Summary of the method: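 Fluorogenic qHTS at pH 4.5 (citrate buffer with Tween-20): 2 nM enzyme, 80 uM 4-MU-alpha-galactoside substrate, compound titrated 0.7 nM to 77 uM, 20 min room temperature. Glycine/NaOH stop; 4-MU read Ex 365/Em 440; Hill-equation AC50 against no-enzyme and enzyme controls.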

[2] = molecular target: Alpha-galactosidase (Coffea arabica) (UniProt Q42656); experiment: Counterscreen for Glucocerebrosidase Inhibitors: qHTS Assay for Coffee Bean alpha-Galactosidase at pH 5.9 (AID 998)
Summary of the method: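 Enzyme 2 nM + cpd (0.7 nM–77 uM titration) + 4-MU-alpha-Gal 80 uM, pH 5.9 citrate/Tween-20, RT 20 min, NaOH/glycine stop pH 10, fluor 365/440. Normalized to no-enzyme and full-activity controls; Hill-fit AC50.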

[3] = Validation screen for inhibitors of Lassa infection (AID 463096; calls by dose curve)
[4] = Inducers of the Endoplasmic Reticulum Stress Response (ERSR) in human glioma: Validation (AID 504836)
Summary of the method: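 Stably transfected U87-MG glioma cells carrying a GRP78-based luciferase sensor; 16 h compound incubation. Luminescence end-point read 10 min after Bright-Glo addition at room temperature.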

[5] = qHTS for Inhibitors of the Functional Ribonucleoprotein Complex (vRNP) of Lassa (LASV) Arenavirus: LASV Primary Screen - GLuc reporter signal (AID 1347082; calls by dose curve; tested in HEK293 reporter line; note: series mostly up to about 57 µM; nearly all actives have a fitted effect of over 60% in size)
[6] = qHTS for Inhibitors of the Functional Ribonucleoprotein Complex (vRNP) of Lassa (LASV) Arenavirus: Viability assay - alamar blue signal for LASV Primary Screen (AID 1347083; calls by dose curve; tested in HEK293 reporter line; note: series mostly up to about 57 µM; nearly all actives have a fitted effect of over 80% in size)
[7] = qHTS for Inhibitors of the Functional Ribonucleoprotein Complex (vRNP) of Lymphocytic Choriomeningitis Arenaviruses (LCMV): Viability assay - alamar blue signal for LCMV Primary Screen (AID 1347085; calls by dose curve; tested in HEK293 reporter line; note: series mostly up to about 57 µM; nearly all actives have a fitted effect of over 80% in size)
[8] = molecular target: Nucleoprotein (Lymphocytic choriomeningitis virus (strain Armstrong)) (UniProt P09992); experiment: qHTS for Inhibitors of the Functional Ribonucleoprotein Complex (vRNP) of Lymphocytic Choriomeningitis Arenaviruses (LCMV): LCMV Primary Screen - GLuc reporter signal (AID 1347086; calls by dose curve; note: series mostly up to about 57 µM; nearly all actives have a fitted effect of over 70% in size)

Measured: Potency

Sequence of Nucleoprotein (Lymphocytic choriomeningitis virus (strain Armstrong)) (P09992 whole entry, looked up): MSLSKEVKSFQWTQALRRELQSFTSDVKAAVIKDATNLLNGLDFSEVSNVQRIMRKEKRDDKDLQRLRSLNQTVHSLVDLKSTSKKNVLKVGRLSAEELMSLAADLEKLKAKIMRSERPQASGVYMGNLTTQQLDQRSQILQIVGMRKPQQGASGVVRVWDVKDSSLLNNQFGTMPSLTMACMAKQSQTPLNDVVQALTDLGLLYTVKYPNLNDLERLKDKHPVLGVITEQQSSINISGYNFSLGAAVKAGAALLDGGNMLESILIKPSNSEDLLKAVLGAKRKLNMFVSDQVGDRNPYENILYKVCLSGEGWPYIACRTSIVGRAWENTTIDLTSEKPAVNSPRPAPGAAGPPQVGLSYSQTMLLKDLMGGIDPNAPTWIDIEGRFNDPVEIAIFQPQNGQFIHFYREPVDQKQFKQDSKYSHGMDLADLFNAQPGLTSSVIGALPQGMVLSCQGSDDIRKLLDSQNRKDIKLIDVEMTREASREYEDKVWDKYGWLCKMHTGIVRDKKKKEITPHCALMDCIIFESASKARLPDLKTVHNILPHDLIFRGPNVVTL
Sequence of Alpha-galactosidase (Coffea arabica) (Q42656 whole entry, looked up): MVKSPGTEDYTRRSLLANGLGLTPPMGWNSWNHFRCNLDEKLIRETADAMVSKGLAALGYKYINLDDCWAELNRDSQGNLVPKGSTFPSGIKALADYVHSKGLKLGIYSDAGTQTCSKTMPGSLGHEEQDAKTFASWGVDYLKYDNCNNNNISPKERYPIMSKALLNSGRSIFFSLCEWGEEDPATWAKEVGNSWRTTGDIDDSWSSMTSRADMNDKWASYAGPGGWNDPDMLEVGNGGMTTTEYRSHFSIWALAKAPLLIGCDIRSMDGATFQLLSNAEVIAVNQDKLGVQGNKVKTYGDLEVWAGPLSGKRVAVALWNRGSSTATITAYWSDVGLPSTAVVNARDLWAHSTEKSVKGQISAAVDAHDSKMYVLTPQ

CC(C)(CO)Cc1cc(C(C)(C)C)c(O)c(C(C)(C)C)c1
inactive: all assays above

Ic1ccc(N2CCN(Cc3c[nH]c4ncccc34)CC2)cc1
inactive: all assays above

COCc1nc2c([nH]1)c(=O)n(C)c(=O)n2CC(C)C
inactive: all assays above

NCCCCN
inactive: all assays above

NCCNS(=O)(=O)c1cccc2c(Cl)cccc12
inactive: all assays above

O=c1[nH]ccc2c(O)cccc12
inactive: all assays above

COc1ccccc1N1CCN(CCN2C(=O)CC3(CCCC3)CC2=O)CC1
inactive: all assays above

O=C(O)c1cccnc1C(=O)O
inactive: all assays above

O=c1[nH]c2cc(C(F)(F)F)ccc2n1-c1cc(C(F)(F)F)ccc1O
inactive: all assays above

CC(C)(C=O)Cc1cc(C(C)(C)C)c(O)c(C(C)(C)C)c1
inactive: all assays above

N[C@H](C(=O)O)[C@H](O)C(=O)O
inactive: all assays above

Fc1ccc(C(OCCCc2cnc[nH]2)c2ccc(F)cc2)cc1
inactive: all assays above

O=C1NC(c2cccc([N+](=O)[O-])c2)=CCN1c1ccccc1O
inactive: all assays above

O=c1[nH]c2cc([N+](=O)[O-])c([N+](=O)[O-])cc2[nH]c1=O
inactive: all assays above

NC1(C(=O)O)CC1
inactive: all assays above

CCCn1c(=O)[nH]c(=O)c2[nH]cnc21
inactive: all assays above

CC1(C)CCC=[N+]1[O-]
inactive: all assays above

O=C(O)c1ccccc1Nc1cccc(OCc2ccc3ccccc3n2)c1
inactive: all assays above

CN[C@H](CC(=O)O)C(=O)O
inactive: all assays above

C[C@H](NC(=O)/C(C#N)=C/c1ccc(O)c(O)c1)c1ccccc1
inactive: all assays above

CCCn1c(=O)c2[nH]c(-c3ccc(S(=O)(=O)O)cc3)nc2n(CCC)c1=O
inactive: all assays above

CNc1cc(NS(=O)(=O)c2ccc(N)cc2)nc(NC)n1
inactive: all assays above

Cn1cnc2c(NCc3ccccc3)nc(NCCO)nc21
inactive: all assays above

NC(N)=NCCCCN=C(N)N
inactive: all assays above

N[C@@H](Cc1c[nH]c2ccccc12)C(=O)O
inactive: all assays above

c1ccc2c(c1)CC(N1CCN(c3cccc4c3OCCO4)CC1)C2
inactive: all assays above

Fc1ccc(CN(C2=NCCN2)c2c(Cl)cccc2Cl)cc1
inactive: all assays above

Nc1ccc(-c2ccc3ccccc3n2)cc1
inactive: all assays above

C[C@@H]1C(=O)NC2=Nc3cccc(Cl)c3CN21
inactive: all assays above

N#CC(C#N)=C(N)/C(C#N)=C/c1ccc(O)cc1
inactive: all assays above

CN(C)c1nc(N)c(C(=O)N=C(N)N)nc1Cl
inactive: all assays above

CCCn1c(=O)c2c(ncn2C)n(CCC)c1=O
inactive: all assays above

CCCN(CC1CC1)c1nc(C)nc(Nc2c(Cl)cc(Cl)cc2Cl)c1Cl
inactive: all assays above

C=CC[C@H](N)C(=O)O
inactive: all assays above

NCCCNCCCCNCCCN
inactive: all assays above

COc1ccccc1N1CCN(CCCCN2C(=O)c3ccccc3C2=O)CC1
inactive: all assays above

C/C(=C\c1ccc(C(=O)O)cc1)c1ccc2c(c1)C(C)(C)CCC2(C)C
inactive: all assays above

N=C(N)SCCc1cnc[nH]1
inactive: all assays above

O=C(O)[C@@H]1C[C@@H](C(=O)O)N1
inactive: all assays above

Cn1c(=O)c2[nH]c(C3CCCC3)nc2n(C)c1=O
inactive: all assays above

CC(C)NC[C@H](O)c1ccc(O)c(O)c1
inactive: all assays above

NC(=O)CNCCC(c1ccccc1)c1ccccc1
inactive: all assays above

COc1ccc2c(c1)c(CC(=O)O)c(C)n2C(=O)c1ccccc1
inactive: all assays above

CNCCNS(=O)(=O)c1cccc2cnccc12
inactive: all assays above

CCCCCCC/C=C\CCCCCCCCC(=O)O
inactive: all assays above

CC(=O)NNC(=O)N1Cc2ccccc2Oc2ccc(Cl)cc21
inactive: all assays above

N#C/C(=C\c1ccc(O)c(O)c1)C(=O)Nc1ccccc1
inactive: all assays above

Cn1cc(C(=O)OCC2CCN(CCNS(C)(=O)=O)CC2)c2ccccc21
inactive: all assays above

Cn1c(=O)c2[nH]c(-c3ccccc3)nc2n(C)c1=O
inactive: all assays above

O=C(O)c1cc(=O)c2ccccc2[nH]1
inactive: all assays above

Oc1ccc(Cn2cc[nH]c2=S)cc1
inactive: all assays above

NCCS(=O)O
inactive: all assays above
